Drawing on PubChem BioAssay (Tox21), this text covers Potency for 40 molecules.

Molecules are shown by their SMILES. Records with an inconclusive call do not appear. A call without a number means that no potency is given here. Active and inactive are the calls of the source. Calls come from the whole dose curve.

This test in a line: Nuclear factor erythroid 2-related factor 2/antioxidant responsive element (Nrf2/ARE) small molecule agonists: luciferase reporter gene qHTS assay in human keratinocytes (AID 1919969). Note: nearly all actives have a fitted effect of over 35% in size. Particulars: KeratinoSens HaCaT ARE-luciferase, luminescence, 24 h; series mostly up to 92.4 µM. An excerpt: National Center for Advancing Translational Sciences [NCATS]
Division of Preclinical Innovation [DPI]
U.S. Environmental Protection Agency [EPA]
National Institutes of Environmental Health Sciences [NIEHS]
National Toxicology Program [NTP]
U.S. Food and Drug Administration [FDA]
Oxidative stress has been implicated in the pathogenesis of a variety of diseases ranging from cancer to neurodegeneration. The antioxidant response element (ARE) signaling pathway plays an important role in the amelioration of oxidative stress. The KeratinoSens (Givaudan, Switzerland) is an in vitro test method which quantifies luciferase induction as a measure of activation of Keap1-Nrf2-antioxidationt/electrophile response element (ARE) dependant pathway in HaCaT human keratinocytes stably transfected with a selectable plasmid. The KeratinoSens assay is a cell-based assay with a reporter cell line to detect potential skin sensitizers by their ability to induce the Nrf2/ARE-response. The activation of the report gene under culture conditions can be detected by ONE-Glo Luciferase Assay System (Promega, Madison, WI). This cell line has been used to screen the Tox21 10K compound library to identify agonists that induce oxidative stress. The cytotoxicity of the Tox21 compound library against the KS-ARE cell line was tested in parallel by measuring the cell viability using CellTiter- Fluor assay system (Promega, Madison, WI) in the same wells.
HaCaT derived cell line KeratinoSens were dispensed at 1,500 cells/5uL/well in 1536-well white wall/solid bottom plates using a Multidrop Combi (ThermoFisher Scientific, Waltham, MA) dispenser. After the assay plates were incubated at 37 C/5% CO2 for 5 h, 23 nL of compounds dissolved in DMSO, positive controls or DMSO only was transferred to the assay plate by a pintool workstation (Kalypsys, San Diego, CA). The plates were incubated at 37 C/5% CO2 for 23 h, followed by addition of 1uL/well of CellTiter-Fluor reagent into the assay plates using a Flying Reagent Dispenser (Aurora Discovery, San Diego, CA) for cell viability readout that measures cytotoxicity. After 1 h incubation at 37 C/5% CO2 the fluorescence intensity was measured using a ViewLux (PerkinElmer, Shelton, CT) plate reader. Then 4uL/well of One-Glo were added using a Flying Reagent Dispenser. After the plates were incubated at room temperature for 30 min, the luminescence intensity in the assay plates was measured using ViewLux plate reader.
For orientation: A reporter such as luciferase makes a cellular process visible.
Turning to `CC(C)=CCOC(=O)c1ccccc1`, the Potency entry is “inactive”.

With `Cc1cc(NC(=O)C2=C(O)c3ccccc3S(=O)(=O)N2C)no1`, the Potency entry is “inactive”.

For the molecule `CC(=O)c1cccnc1`, the Potency entry is “inactive”.

With `O=C(O)c1cccc(Oc2ccccc2)c1`, the Potency entry is “inactive”.

For the molecule `CCN(CC)C(=O)N1CCN(C)CC1`, the Potency result was “inactive”.

`Cc1ncc([N+](=O)[O-])n1CC(C)O` (stereo not given): the Potency result is “inactive”.

As for `CCN(CCC#N)c1ccc(N=Nc2ccc([N+](=O)[O-])cc2)cc1`, the Potency result is “inactive”.

`CCCC(c1cc(C(C)(C)C)c(O)cc1C)c1cc(C(C)(C)C)c(O)cc1C`: the Potency entry was “inactive”.

As to `[O-][n+]1cccc(/C(Cl)=N/OC[C@@H](O)CN2CCCCC2)c1`, the Potency entry was “inactive”.

For the molecule `Nc1ccc(S(=O)(=O)Nc2ccccn2)cc1`, the Potency result is “inactive”.

As to `Cc1cc(C)c(O)c(C(C)(C)C)c1`, the Potency result was “inactive”.

For the molecule `ClC1=C(Cl)C1(Cl)Cl`, the Potency entry was “inactive”.

In the case of `C=C(C)C1CC=C(C)C(O)C1` (stereo not given), the Potency entry was “inactive”.

Take `CC(=O)Oc1ccc(C(C)=O)cc1`: the Potency result is “inactive”.

As to `CCOC(=O)Cn1c(=O)sc2cccc(Cl)c21`, the Potency entry is “inactive”.

As for `COc1ccccc1OCC(O)CN1CCN(CC(=O)Nc2c(C)cccc2C)CC1` (stereo not given), the Potency entry was “inactive”.

Take `c1ccc(COCc2ccccc2)cc1`: the Potency result is “inactive”.

With `COCCOC(=O)C1=C(C)NC(C)=C(C(=O)OC(C)C)C1c1cccc([N+](=O)[O-])c1` (stereo not given), the Potency entry was “inactive”.

Consider `Cc1cccc(C)c1NC(=O)CN1CCCC1`, for which the Potency entry was “inactive”.

Consider `COC[C@H](c1ccc(C(F)(F)F)cc1)N1CCN(C2(C)CCN(C(=O)c3c(C)ncnc3C)CC2)C[C@H]1C`, for which the Potency entry is “inactive”.

For `O=S(=O)(O)c1ccc(Cl)cc1`, the Potency entry is “inactive”.

On to `O=C(CN1CCN(Cc2ccc3c(c2)OCO3)CC1)N1c2ccccc2Sc2ccccc21`, for which the Potency result was “inactive”.

Turning to `Cn1c(=O)[nH]c2ncn(C)c2c1=O`, the Potency entry is “inactive”.

For the molecule `CC(C)SCc1ccco1`, the Potency result was “inactive”.

As to `CC1=CP(=O)(c2ccccc2)CC1` (stereo not given), the Potency entry was “inactive”.

Turning to `CCN(CC)C(=O)N(CC)CC`, the Potency entry was “inactive”.

As to `CC(=O)CCc1ccc(O)cc1`, the Potency result is “inactive”.

Turning to `C/C=C(\C)C=O`, the Potency result is “inactive”.

Regarding `CNC(=O)c1c(I)c(NC(=O)CCCCC(=O)Nc2c(I)c(C(=O)O)c(I)c(C(=O)NC)c2I)c(I)c(C(=O)O)c1I`, the Potency result was “inactive”.

With `C=CC1CC2C=CC1C2` (stereo not given), the Potency result is “inactive”.

As for `CC(CO)(CO)C(=O)O`, the Potency result is “inactive”.

Take `O=C(O)c1ccncc1`: the Potency result is “inactive”.

`CC(C)(C)C(=O)CC(=O)C(C)(C)C`: the Potency entry is “inactive”.

For `CC(C(=O)O)c1cccc(Oc2ccccc2)c1` (stereo not given), the Potency entry was “inactive”.

Turning to `O=C(C1CCCCC1)N1CC(=O)N2CCCc3ccccc3C2C1` (stereo not given), the Potency result is “inactive”.

For `CCCCCCC(O)CCCCCCCCCCC(=O)OC` (stereo not given), the Potency result is “inactive”.

`O=C(COCCOCCOCC(=O)Nc1c(I)cc(I)c(C(=O)O)c1I)Nc1c(I)cc(I)c(C(=O)O)c1I`: the Potency result is “inactive”.

For `O=CNNC=O`, the Potency entry was “inactive”.

Turning to `CC(C)C/C=C(\C=O)c1ccccc1`, the Potency result is “inactive”.

On to `CCCCCCCC(C)=O`, for which the Potency result is “inactive”.
